An excerpt weighted towards active compounds, which were near 5.4% of everything screened.
HPGD block – blocks human HPGD enzyme activity; P15428; purified HPGD, NADH fluorescence kinetic, PGE2 substrate; Potency, µM, most hits filed as inhibitors; hit rate 4.3% among 150,000; active means well fitted inhibition curve with a large enough effect, not every such curve was filed as active; inconclusive means small, poorly fitted or top-dose-only effect, or another doubt; inactive means no such curve, though single readings can be large or run the other way
Target sequence (P15428 whole entry, looked up): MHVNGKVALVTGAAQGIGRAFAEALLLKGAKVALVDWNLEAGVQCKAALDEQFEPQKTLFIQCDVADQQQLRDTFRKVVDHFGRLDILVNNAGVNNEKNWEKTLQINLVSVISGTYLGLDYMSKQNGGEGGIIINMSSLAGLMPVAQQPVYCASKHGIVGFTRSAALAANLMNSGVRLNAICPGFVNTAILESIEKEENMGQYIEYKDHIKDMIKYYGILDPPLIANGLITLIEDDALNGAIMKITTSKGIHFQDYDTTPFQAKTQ
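NADH formation kinetics: reaction with 30 uM PGE2 and 1 mM NAD+ (final), 20 nM enzyme, Tris-HCl pH 8 with Tween 20, after 15 min compound preincubation at room temperature. Fluorescence change, last versus first of five reads.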
ALOX15B inhib – 15-hLO-2 (ALOX15B) enzyme inhibition; O15296; AID 881; Potency, µM (titrated, usually from 57.1 µM), hits mostly inhibitors; purified 15hLO-2, xylenol orange hydroperoxide absorbance; hit rate 0.56% among 110,000; further: nearly all actives have a fitted effect of over 60% in size
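Screening format was qHTS against 50 nM purified 15hLO-2 in Hepes pH 7.5 with detergent. Activity follows hydroperoxide formation from 45 uM arachidonic acid, measured as 573:405 nm absorbance ratio of the ferric-xylenol orange complex.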
IMPase cell inh – IMPase inhibition in cells; P97697; CHO-M1 cells, IP1 accumulation, HTRF TR-FRET ratio; inhibition (IP1 accumulation), % at 46.1 µM; 120,000 tested, under 10 active; active means well fitted curve in the direction sought with a large enough effect in the signal ratio, not every such curve was filed as active; inconclusive means small, poorly fitted or top-dose-only effect, or a change in a side signal; inactive means no such curve, though single readings can be large or run the other way; the % refers to the signal ratio;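 further: cells stimulated with carbachol in lithium chloride buffer; higher means more IMPase inhibition seen as more IP1 and lower FRET ratio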
Target sequence (P97697 whole entry, looked up): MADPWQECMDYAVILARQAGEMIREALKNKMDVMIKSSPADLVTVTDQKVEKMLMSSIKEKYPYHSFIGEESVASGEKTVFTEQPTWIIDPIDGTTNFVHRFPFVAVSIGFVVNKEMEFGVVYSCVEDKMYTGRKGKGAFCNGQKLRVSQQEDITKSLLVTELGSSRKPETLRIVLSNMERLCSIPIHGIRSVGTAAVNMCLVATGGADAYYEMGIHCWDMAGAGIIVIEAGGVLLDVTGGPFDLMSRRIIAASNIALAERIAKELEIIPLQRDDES
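In this qHTS, compounds (final up to 46 uM) act on CHO-M1 cells that are then activated through the M1 receptor with carbachol, in pH 7.4 buffer containing 50 mM LiCl, for 30 min. IP1 accumulation is quantified by the IP-One immunoassay.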
ALOX12 inhib – 12-hLO (ALOX12) enzyme inhibition; AID 1452; purified 12-hLO, xylenol orange hydroperoxide absorbance; Potency, µM (doses to about 57.1 µM), hits mostly inhibitors; hit rate 0.12% among 150,000; further: nearly all actives have a fitted effect of over 55% in size
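Xylenol orange chromogenic assay: hydroperoxide from 12hLO oxidises Fe(II), giving red-shifted Fe(III)-XO absorbance. Conditions: 150 nM enzyme, 40 uM arachidonic acid, 25 mM Hepes pH 7.0, 0.01% Triton X-100, 30 min, room temperature.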
IMPase Li cell – membrane-permeable IMPase blocker, potentiated with lithium. hit rate 0.35% among 210,000. Potency, µM (titrated, usually from 59.4 µM), hits mostly inhibitors. CHO-M1 cells, IP1 TR-FRET (IP-One), carbachol + lithium;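 further: IP1 builds up when IMPase is blocked and the TR-FRET signal falls; nearly all actives have a fitted effect of over 50% in size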
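IP1 accumulation measured by competitive TR-FRET in lysed CHO-M1 cells after 30 min compound exposure at 37C, with a small lithium addition to potentiate weak responses. Hill-equation AC50 from ratio and donor-channel data.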
PNC assembly inh – inhibitors of perinucleolar compartment assembly. activity change (PNC), negative = inhibition, % at 10 µM. hit rate 3.1% among 140,000. AID 2417. PC3M PTB-GFP, PNC prevalence imaging, 16 h; stronger effect = lower value;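 active means readout at or below -70, meaning at least 70% loss of cells showing the perinucleolar compartment, a nuclear body marking cancer cells; inconclusive means readout between -30 and a set limit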
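Read-out is percentage of cells bearing a perinucleolar compartment, from automated 20x imaging of fixed, Hoechst-stained PC3M PTB-GFP cells. Cells were seeded 4 h, then exposed 16 h to compound (23 nl of library stock) in duplicate plates.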
Hits are given with their value; n = inactive; u = inconclusive; x = not tested or not shown; [ ] = remark or other dose. Unless noted, the call rests on the fitted dose curve; in most records, active means well fitted curve in the direction sought with a large enough effect; inconclusive means small, poorly fitted or top-dose-only effect, or another doubt; inactive means no such curve, though single readings can be large; an effect the other way counts as inactive or inconclusive.

SMILES | HPGD block | ALOX15B inhib | IMPase cell inh | ALOX12 inhib | IMPase Li cell | PNC assembly inh
CN(C)CCCNc1ncnc2nc[nH]c12 | n | n[11.4 µM] | x | n[11.4 µM] | n | x
CCC(Sc1ccc2nnc(-c3ccc(OC)c(OC)c3)n2n1)C(=O)O (centres undefined) | 14.1µM | n | n | n | n | n
CCc1nc(Nc2ccc(F)c(Cl)c2)c2c3c(sc2n1)CCCC3 | x | x | n | x | x | x
CCOc1ccc(N(CC(=O)Nc2ccc(OC)cc2)S(=O)(=O)c2c(C)noc2C)cc1 | n | n | n | n | n | n
Cc1ccc(O)c(C(=O)CC(=O)c2cccc(F)c2)c1 | 22µM | n | n | n | n | u
Cc1ccc(-c2nnc(NCc3ccccc3)c3ccccc23)cc1 | 3.2µM | x | n | n | n | u
Cn1cc(-c2nc3cncnc3n(C3CC3)c2=O)c2ccccc21 | x | n | x | x | n | x
CCOc1c(Br)cc(CNc2ccc3c(c2)OCCO3)cc1OC | u | n | n | n | n | -98
c1nc(N2CCC3(CC2)OCCO3)c2[nH]cnc2n1 | n | x | x | n | n | -113
O=C(N/N=C/c1ccc(F)cc1)c1ccccc1 | x | x | x | x | n | x
O=C(COc1ccccc1)N1CCN=C1c1ccccc1 | n | n | n | n | n | n
CC(=O)OCC(=O)[C@@]1(O)CCC2C3CCC4=CC(=O)C=CC4(C)C3C(O)C[C@]21C (some centres undefined) | n | n | x | n | n | x
O=C(c1nc2ccc([N+](=O)[O-])cc2[nH]c1=O)[C@@H](O)c1ccc2c(c1)OCO2 | n | n[11.4 µM] | x | n[11.4 µM] | n | x
COC(=O)c1sccc1NS(=O)(=O)c1ccc(OC)cc1 | 20µM | n | n | n | n | n
CCOC(=O)C1=C(C)c2ccccc2OC1(C(=O)OCC)C(C)C (centres undefined) | n | n[0.0915 µM] | x | n[0.00818 µM] | n | x
CCCc1nc(SCC(=O)Nc2nc3c(s2)CCCC3)c2ccccc2n1 | n | n | n | n | 13µM | n
C=CCc1c(C)nc(SCc2nc3ccccc3c(=O)[nH]2)[nH]c1=O | 2.8µM | n | n | n | n | n
O=C(Nc1nnc(COc2ccc(Cl)cc2)s1)c1ccc([N+](=O)[O-])cc1 | n | x | n | n | n | u
CCOC(=O)COc1ccc(/C=C/[N+](=O)[O-])c(OCC(=O)OCC)c1 | u | n | n | n | n | n
CC(NC(=O)NCCCC(=O)O)(C(F)(F)F)C(F)(F)F | n | n | n | n | n | n
CC(C)(N=NC(C)(C)C1=NCCN1)C1=NCCN1 | n | n[11.4 µM] | x | n[11.4 µM] | n | x
CC#CCN1c2ccccc2[C@]23C[C@@H](C(=O)OC)N(S(=O)(=O)c4ccc(OC)cc4)C2=NC(C(=O)OC)=C(C(=O)OC)[C@H]13 | n | x | x | n[11.4 µM] | n | x
COc1ccc(-c2nnn(CC(=O)N3CCOCC3)n2)cc1 | n | n | n | n | n | n
CC(/C=N/n1c(COc2ccccc2)n[nH]c1=S)=C\c1ccccc1 | 5.6µM | u | n | u | n | n
O=C1CCCc2c1[nH]c1ccc(Cl)cc21 | n | x | n | n | n | n
SMILES | HPGD block | ALOX15B inhib | IMPase cell inh | ALOX12 inhib | IMPase Li cell | PNC assembly inh
O=C(NCc1ccccn1)c1cccs1 | n | n | n | n | n | u
COC(=O)C1(C(=O)OC)C/C=C\Cc2ccccc2[C@@H]1C[N+](=O)[O-] | n | x | x | n | n | x
Cc1c(-c2ccc(Br)cc2)[n+](=O)c2c(n1[O-])CCCC2 | x | x | x | x | n | x
CCCCNc1nc(C)nc2c1nc(-c1ccccc1)n2CC1CCCN1CC (centres undefined) | u | n | x | n | n | x
COC(=O)c1ccccc1NC(=O)CSc1nnnn1-c1ccc(C)cc1C | n | n | n | n | 10µM | n
Cc1nn(-c2ccccc2)c2c1C(c1ccccc1)C(C#N)=C(N)O2 (centres undefined) | 32µM | n | n | n | n | n
CCOC(=O)c1sc(=S)n(C)c1NC(=O)c1ccccc1 | 8.9µM | x | n | n | n | u
CC1(C)Cc2[nH]c(=S)c(C#N)cc2CO1 | 25.1µM | 15.8µM | n | u | n | u
NC(=O)NCCS[C@H]1CCCC[C@@H]1O | n | n[11.4 µM] | x | n[11.4 µM] | n | x
O=C(O)C[C@H](S)C(=O)O | n | n[11.4 µM] | x | n[11.4 µM] | n | x
O=C(NCc1ccco1)c1cnn2c1NC(c1ccccc1)CC2C(F)(F)F (centres undefined) | 28µM | n | n | n | n | u
CCOC(=O)c1ccc(NC2OC(=O)c3ccccc32)cc1 (centres undefined) | n | n | n | n | n | -94
CN1N=C(C(=O)N2CCN(c3ccc([N+](=O)[O-])cc3)CC2)CCC1=O | n | x | x | n | n | -94
CCOc1ccccc1C(=O)Oc1c(S(=O)(=O)c2ccc(C)cc2)c(C)nn1-c1ccccc1 | x | x | n | x | x | x
CCOC(=O)C1=C(C)Nc2ncnn2C1c1c[nH]c2ccccc12 (centres undefined) | n | n | n | n | n | n
O=c1c(-c2ccccc2)nc2cnc(Oc3ccccc3)nc2n1Cc1cccs1 | n | n | x | n | n | x
CC[C@H](C)[C@@H](NC(=O)O[C@@H]1Cc2cc(Br)ccc2O[C@H]1c1cccc(OC)c1)C(=O)OC | n | x | x | x | n | x
Cc1nnc(N/N=C/c2cc([N+](=O)[O-])c(N3CCC(C)CC3)cc2N2CCC(C)CC2)n1N | 25.1µM | n | n | n | n | n
O=[N+]([O-])c1ccc2c(N=Nc3ccc4ccccc4c3O)c(O)cc(S(=O)(=O)O)c2c1 | 2.8µM | 4µM | x | u | n | x
COc1cc(C)nc(N2CCCC(C(=O)Nc3cccc(Cl)c3Cl)C2)n1 (centres undefined) | n | n | n | n | n | -87
COc1ccc(C(=O)NNC(=O)CSc2ccccc2)cc1 | x | x | x | x | n | x
CCOC(=O)C1=C(c2ccccc2)NC(=O)NC1c1ccc(OC)cc1 (centres undefined) | x | x | x | x | n | x
O=C(CSc1nnc(-c2cccnc2)n1C1CCCCC1)NC1CCCCC1 | n | n | n | n | n | n
O=C(Sc1nnc(-c2ccccc2)o1)N1c2ccccc2Sc2ccccc21 | 14µM | x | n | n | u | n
CCOC(=O)c1sc(NC(=O)c2cc(-c3ccccc3)nc3ccccc23)c(C#N)c1C | 15.8µM | n | n | n | n | n
SMILES | HPGD block | ALOX15B inhib | IMPase cell inh | ALOX12 inhib | IMPase Li cell | PNC assembly inh
CCOc1ccccc1NC(=O)CN(Cc1ccccc1)S(C)(=O)=O | n | n[11.4 µM] | n[1.84 µM] | n | n | -94.2
O=C(Nc1cccc2c1C(=O)NC2=O)c1ccc(S(=O)(=O)N2CCCC2)cc1 | u | n | n | n | n | -111
CC(C)Oc1ccc(C(=O)N2CCCc3ccccc32)cc1 | 22µM | n | n | n | n | n
C=CCN1C(c2ccccc2)=CS/C1=C(\C#N)c1nnc2n1CCCCC2 | 25µM | n | u | n | n | n
Clc1c(-c2nnc3n2CCC3)sc2ccccc12 | 28µM | n | n | n | n | n
COc1ccc(-c2cc(C(=O)N3CCc4ccccc4C3)no2)cc1OC | 11µM | n | n | n | n | n
Cc1ccccc1C(=O)NC(=S)Nc1sc2c(c1C#N)CCC(C)C2 (centres undefined) | n | 25µM | n | u | n | u
CCN(CC)C(=O)c1sc(NC(=O)c2ccoc2C)c(C(=O)OC)c1C | 14µM | n | n | n | n | n
O=C(CC1SC(=Nc2ccccc2)N(CCc2ccccn2)C1=O)Nc1ccc(F)cc1 (centres undefined) | n | x | x | n | n | u

Compound activity (PubChem BioAssay)
